Sfp inh: blocks B. subtilis Sfp PPTase activity | hit rate 3.5% among 310,000 | Biochemical Sfp PPTase activity, qHTS | Q9F4F7 | Potency, µM, hits mostly inhibitors;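 note: the enzyme is Sfp with the accession as filed and its product quenches rhodamine fluorescence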
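Fluorescence-quenching assay with 15 nM Sfp, 5 uM rhodamine-CoA and 12.5 uM BHQ-2-labelled ybbR peptide in pH 7.6 Hepes/MgCl2 buffer. Enzyme was pre-incubated with compound for 15 min at room temperature. Rate was taken from the 30-min fluorescence change (525/598 nm).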
BAZ2B block: BAZ2B (human) inhibition. Q9UIF8. AlphaScreen BAZ2B-H3K14Ac peptide displacement. Potency, µM (titrated, usually from 114 µM), hits mostly inhibitors. hit rate 4.4% among 360,000; note: nearly all actives have a fitted effect of over 60% in size
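Protein-peptide AlphaScreen: BAZ2B 50 nM, b-H3K14Ac 50 nM, 1x PBS pH 7.4 + 0.01% Tween-20. Preincubation 30 min RT; cpd 30 min RT (top 110 uM); beads 20 min RT, light-protected.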
JMJD2A Tudor: blocks the human JMJD2A Tudor domain | O75164 | hit rate 4.4% among 390,000 | AlphaScreen JMJD2A-Tudor / H3K4me3 peptide binding | Potency, µM (highest dose often 114 µM), actives largely listed as inhibitors; note: nearly all actives have a fitted effect of over 50% in size
G9a block: blocks human histone lysine methyltransferase G9a | G9a H3K9 monomethylation, AlphaScreen, 2 h | Q96KQ7 | hit rate 8.8% among 350,000 | Potency, µM (series often up to 102 µM), hits mostly inhibitors; note: nearly all actives have a fitted effect of over 75% in size
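G9a (20 nM) was preincubated 15 min with compound, then reacted 2 h at room temperature with 500 nM biotin-H3K9 peptide and 20 µM SAM. Monomethyl-H3K9 detected by AlphaScreen using anti-H3K9me1 antibody.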
PLK1 PBD block: PLK1 (human) polo-box domain binding inhibition. P53350. Plk1 PBD binding of FITC phosphopeptide, fluorescence polarization. Potency, µM, usual class: inhibitors. hit rate 2.8% among 360,000. AID 720504; note: series mostly up to about 57 µM; nearly all actives have a fitted effect of over 65% in size
Target sequence (P53350 whole entry, looked up, the tested form may be a part): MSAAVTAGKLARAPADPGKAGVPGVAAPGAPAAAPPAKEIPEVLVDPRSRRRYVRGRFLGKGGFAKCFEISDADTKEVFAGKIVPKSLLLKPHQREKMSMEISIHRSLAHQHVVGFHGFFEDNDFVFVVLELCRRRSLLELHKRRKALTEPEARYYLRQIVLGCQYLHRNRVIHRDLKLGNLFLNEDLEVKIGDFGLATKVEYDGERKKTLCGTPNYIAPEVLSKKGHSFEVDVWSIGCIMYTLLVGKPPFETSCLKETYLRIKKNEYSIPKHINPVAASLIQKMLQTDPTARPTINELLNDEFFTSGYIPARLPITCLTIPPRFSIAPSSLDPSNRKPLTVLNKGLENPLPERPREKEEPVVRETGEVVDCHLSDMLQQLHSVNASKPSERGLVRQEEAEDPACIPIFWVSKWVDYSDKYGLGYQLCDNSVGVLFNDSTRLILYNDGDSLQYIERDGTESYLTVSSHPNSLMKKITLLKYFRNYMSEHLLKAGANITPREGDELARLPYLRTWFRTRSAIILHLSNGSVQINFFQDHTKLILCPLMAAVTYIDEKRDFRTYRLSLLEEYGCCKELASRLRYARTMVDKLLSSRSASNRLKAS
HP1b binding inh: blocks HP1-beta chromodomain binding to methylated histone tails. P83916. AlphaScreen HP1-beta / biotin-H3K9me3 peptide binding. Potency, µM (doses to about 114 µM), most hits filed as inhibitors. hit rate 0.56% among 390,000. AID 540317; note: nearly all actives have a fitted effect of over 70% in size
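Compound inhibition of the preformed complex between 50 nM HP1-beta and 50 nM biotinylated H3K9me3 peptide was read by AlphaScreen. Buffer was PBS pH 7.4 with 0.01% Tween-20. Incubations ran 30 min at room temperature, with 10 ug/mL donor/acceptor beads.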
Each line names hits and unclear results; the compound was inactive in the other large screens. A selection: hits, their analogues and other compounds. The true share with any hit is near 12%. Calls come from the whole dose curve; as a rule, active = well fitted curve in the direction sought with a large enough effect; inconclusive = small, poorly fitted or top-dose-only effect, or another doubt; inactive = no such curve, though single readings can be large; an effect the other way counts as inactive or inconclusive.

CN(CCc1ccccc1)C(C(=O)Nc1ccc2c(c1)OCCO2)C1CC1 (centres undefined)	none (no result: Sfp inh, BAZ2B block, JMJD2A Tudor, G9a block, HP1b binding inh)
Cn1c2ccccc2c2c(C(=O)N3CCN(c4ccc(F)cc4)CC3)cn(C3CCCCC3)c(=O)c21	JMJD2A Tudor inconclusive, G9a block inconclusive (no result: Sfp inh, PLK1 PBD block)
O=c1oc2c3c(ccc2c2ccccc12)OCN(Cc1ccccc1Cl)C3	BAZ2B block inconclusive, G9a block 1.26µM (no result: Sfp inh, PLK1 PBD block)
COc1cc(/C=C2/C(=O)N(c3cccc(Br)c3)N=C2C)cc(OC)c1O	Sfp inh inconclusive, BAZ2B block 10µM, JMJD2A Tudor 28.2µM, G9a block 10µM, PLK1 PBD block inconclusive, HP1b binding inh 28.2µM
CCN(CC)CCC(O)(c1ccc2c(c1)OCO2)c1cc(OC)c(OC)c(OC)c1 (centres undefined)	none (no result: Sfp inh, BAZ2B block, G9a block)
N#CCCn1cnc2c1NC=NC2Cl (centres undefined)	none (no result: BAZ2B block, JMJD2A Tudor, G9a block, PLK1 PBD block, HP1b binding inh)
O=C(CN(C(=O)C1COc2ccccc2O1)c1ccccc1)NCC1CCCO1 (centres undefined)	none
Cc1nc2[nH]c(=O)n(O)c(=O)c2s1	JMJD2A Tudor 7.9µM (no result: Sfp inh, BAZ2B block, G9a block)
N#Cc1ccccc1OCC(=O)OCCCOC(=O)COc1ccccc1C#N	none (no result: G9a block)
O=C(CCC(=O)N1CCN(Cc2ccccc2)CC1)Nc1nnc(C2CCCCC2)s1	none
COc1cnc(-c2ccccn2)[nH]c1=O	Sfp inh 10µM, BAZ2B block 1.3µM, JMJD2A Tudor 40µM
CCOC(=O)C1=C(C)N(c2ccc(OCC)cc2)C(=O)/C1=C\c1ccco1	Sfp inh 50µM, BAZ2B block 8.9µM, JMJD2A Tudor 22µM, G9a block inconclusive, HP1b binding inh 45µM
COc1ccccc1N1CCN(C(=O)c2ccc3[nH]c(C)c(C)c3c2)CC1	BAZ2B block inconclusive, JMJD2A Tudor inconclusive, G9a block 40µM
CCc1ccc2[nH]c(C(=O)Nc3ccc4c(c3)OCO4)cc2c1	JMJD2A Tudor inconclusive, G9a block 22.4µM
CNc1oc(Cc2ccccc2)nc1S(=O)(=O)c1ccccc1	Sfp inh 50µM, JMJD2A Tudor 3.2µM, G9a block inconclusive, PLK1 PBD block 2.7µM, HP1b binding inh inconclusive
CCn1c(=O)n(-c2ccc3c(c2)OCO3)c2nc(-c3ccc(C(C)C)cc3)nc(C(N)=O)c21	none (no result: Sfp inh, PLK1 PBD block)
C=CCOc1c(Br)cc(CNc2ccc(NC(=O)C(C)C)c(OC)c2)cc1OC	BAZ2B block inconclusive, JMJD2A Tudor 35µM
CC1(C(=O)Nc2cccc(Oc3ccccc3)c2)CCN1Cc1cc2ccccc2o1 (centres undefined)	none (no result: Sfp inh, BAZ2B block, JMJD2A Tudor, G9a block, HP1b binding inh)
COc1ccc(C(=O)NCC(c2ccco2)S(=O)(=O)c2ccc(F)cc2)cc1 (centres undefined)	none (no result: Sfp inh, PLK1 PBD block)
COc1ccc2ccccc2c1C(=O)/C=C\c1ccoc1	Sfp inh 7.9µM, BAZ2B block 28µM, JMJD2A Tudor inconclusive, G9a block 45µM, HP1b binding inh inconclusive
O=C(CNC(=O)c1ccccc1Cl)OCc1cc(=O)n2nc(C3CC3)sc2n1	none (no result: Sfp inh, PLK1 PBD block)
COc1ccc(Cl)cc1NC(=O)CN(C)C(=O)c1cccc(S(=O)(=O)N2CCN(C)CC2)c1	none (no result: Sfp inh, BAZ2B block, G9a block)
Cc1ccc(NC(=O)CN2CCCCCC2)cc1Br	BAZ2B block inconclusive, JMJD2A Tudor 3.2µM, G9a block 22µM, HP1b binding inh inconclusive
CC(/C=C1\SC(=O)N(CCCC(=O)O)C1=O)=C\c1ccccc1	none
CCc1sc(C(=O)NCc2ccco2)cc1Br	BAZ2B block inconclusive, G9a block 56µM
Cc1ccc2nc(N(CCCN(C)C)C(=O)c3cc(-c4cccs4)nc4ccccc34)sc2c1	Sfp inh 79µM, BAZ2B block 25µM, JMJD2A Tudor 14µM, G9a block 40µM, HP1b binding inh inconclusive
Cc1c(C)n(C(=O)CN2CCN(c3ccccc3)CC2)c2ccccc12	Sfp inh inconclusive, BAZ2B block inconclusive, JMJD2A Tudor inconclusive, G9a block 50µM
CCC1CCCCN1C(=O)Cn1c(=O)n(-c2ccccc2C(F)(F)F)c(=O)c2c(C)c(C(=O)N(C)C)sc21 (centres undefined)	none (no result: Sfp inh, PLK1 PBD block)
Cc1ccc(NC(=O)c2ccc3c(c2)CCN3S(C)(=O)=O)cc1	none (no result: Sfp inh, BAZ2B block, JMJD2A Tudor, G9a block, HP1b binding inh)
CC[C@]1(O)C[C@@H]2CN(CCc3c([nH]c4ccccc34)[C@](C(=O)OC)(c3cc4c(cc3OC)N(C)[C@H]3[C@](O)(C(=O)OC)[C@@H](C(=O)OC)[C@@]5(CC)C=CCN6CC[C@@]43[C@@H]65)C2)C1	none (no result: BAZ2B block, JMJD2A Tudor, G9a block, PLK1 PBD block, HP1b binding inh)
CCN1CCN(C2=C(NS(=O)(=O)c3ccc(Br)cc3)C(=O)c3ccccc3C2=O)CC1	BAZ2B block 45µM, JMJD2A Tudor inconclusive, G9a block 45µM
O=C1/C(=C/c2ccccn2)SC(=S)N1Cc1ccccc1	none (no result: G9a block)
Cc1cccc(NC(=O)CSc2nc3c(oc4ccccc43)c(=O)n2C(C)C)c1	none (no result: Sfp inh, PLK1 PBD block)
O=C(Nc1ccc2nc(-c3ccco3)c(-c3ccco3)nc2c1)N1CCCCCC1	Sfp inh 14.1µM, BAZ2B block 11.2µM, JMJD2A Tudor 12.6µM, G9a block 5.01µM, PLK1 PBD block 23.8µM, HP1b binding inh 15.8µM
COc1ccccc1C1C(C(=O)c2cc3ccccc3o2)=C(O)C(=O)N1CCN1CCOCC1 (centres undefined)	BAZ2B block inconclusive, JMJD2A Tudor 89.1µM, G9a block 8.91µM, PLK1 PBD block inconclusive
Cn1c(SCc2ccccc2)nnc1-c1cnccn1	none (no result: G9a block)
COc1cc(C)c(NC(c2ccccc2)c2ccccc2)cc1OC	BAZ2B block 40µM, JMJD2A Tudor 45µM, G9a block 28µM, HP1b binding inh inconclusive
CCOc1ccc(CNC(=O)Cn2nc(C)c3sc4ccccc4c3c2=O)cc1	JMJD2A Tudor inconclusive (no result: Sfp inh, PLK1 PBD block)
O=C(NC[C@H]1CCCCN1)c1cc(OCC(F)(F)F)ccc1OCC(F)(F)F	none (no result: BAZ2B block, JMJD2A Tudor, G9a block, PLK1 PBD block, HP1b binding inh)
Cc1cc(C)c(OCC(O)CN2CCN(c3ccccn3)CC2)c(C)c1 (centres undefined)	BAZ2B block 56µM, G9a block inconclusive
COC(=O)CSCC(=O)Nc1nnc(-c2cccc(C)c2)s1	G9a block inconclusive (no result: BAZ2B block)
Cc1ccc(Cn2ncc3c(NCCN(C)C)ncnc32)cc1	G9a block 50µM
CCOC(=O)C1=C(CC)Nc2ccccc2N=C1NC(=O)c1ccc(S(=O)(=O)N2CCOCC2)cc1	none
Cc1cccc(OCC(=O)Nc2ccccc2OCc2cc(=O)n3ccccc3n2)c1	none (no result: Sfp inh, PLK1 PBD block)
Cn1c(C(=O)NCCCN2CCOCC2)cc2c(=O)n(C)c3ccccc3c21	G9a block inconclusive
CC(C)(C)c1ccc(OCCCNC2CCCC2)cc1	BAZ2B block 79µM, JMJD2A Tudor 20µM, G9a block 11µM
CC1=Nn2c(nnc2-c2ccco2)SC1	Sfp inh 56µM
COc1ccc(-c2cn(-c3ccc(C)c(Cl)c3)c(=S)[nH]2)cc1OC	G9a block 50.1µM, PLK1 PBD block 26.7µM
Cc1[nH][nH]c(=O)c1C(c1ccc(-c2ccc(Cl)c(Cl)c2)o1)c1c(C)[nH][nH]c1=O	Sfp inh 56µM, BAZ2B block inconclusive, JMJD2A Tudor inconclusive, G9a block 11µM, PLK1 PBD block 15µM
COc1ccc(C(C2C(=O)CC(C)(C)CC2=O)C2C(=O)CC(C)(C)CC2=O)cc1COCC(F)(F)F	Sfp inh inconclusive, G9a block inconclusive, PLK1 PBD block 6.7µM
COc1ccccc1NCCC(=O)OCC(=O)NC1CC1	none
O=C(Nc1cccc(Cl)c1)N1CCOCC1	none
CC(CCc1ccccc1)NC(=O)CN1CCc2ccccc2C1 (centres undefined)	JMJD2A Tudor inconclusive, PLK1 PBD block 27µM
CN1CCN(C2CC(=O)N(c3ccc4c(c3)OCCO4)C2=O)CC1 (centres undefined)	BAZ2B block inconclusive, JMJD2A Tudor inconclusive, G9a block 44.7µM
C[C@@H]1CN([C@@H](C)CO)C(=O)c2cc(Br)cnc2O[C@@H]1CN(C)C(=O)CN(C)C	none (no result: Sfp inh, BAZ2B block, JMJD2A Tudor, G9a block, HP1b binding inh)
O=C(CNC(=O)c1cccs1)NCCN1CCC(Cc2ccccc2)CC1	none (no result: JMJD2A Tudor, PLK1 PBD block, HP1b binding inh)
